# Measurements published in the supplement of paper PMC10849652.
# The full data set covers some 8,800 targets. This sample favours those with a hit. About 0.5% of all pairs of compound and target were hits. Values without a mark were called inactive.
# Columns and labels:
# Assay in all cases: log2 fold change, soluble protein after heating vs DMSO (PISA); higher = thermal stabilisation; K562 lysate, 10 uM; active = over 0.2 and 3.5 SD of the protein, either way, in both replicates (recomputed)
# [1] = compound: NCC(=O)Nc1ccc(-n2nc(C(F)(F)F)cc2-c2ccc3c(ccc4ccccc43)c2)cc1
# Method in brief: (§1)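 Pellets of K562 cells were dounce-homogenised in PBS pH 7.4 with 1 mM MgCl2, and the crude extract was held at 1 mg/mL protein for a 30 min treatment with 10 μM compound. Aliquots were heated for 3 min over 48°C-58°C and pooled before NP-40 was added to 0.5% at 4°C. The supernatant from 21,000xg for 90 min was quantified by TMTpro 16plex LC-MS/MS with channel sums equalised. Values are reported from duplicates as log-two fold change in thermal stability relative to solvent controls.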
# vorinostat = compound: O=C(CCCCCCC(=O)Nc1ccccc1)NO [vorinostat]
# Method in brief: as §1
# silmitasertib = compound: O=C(O)c1ccc2c(c1)nc(Nc1cccc(Cl)c1)c1ccncc12 [silmitasertib]
# Method in brief: as §1
# [2] = compound: O=C1NC(=O)C(c2cnc3ccccn23)=C1c1cn2c3c(cc(F)cc13)CN(C(=O)N1CCCCC1)CC2
# Method in brief: as §1
# entospletinib = compound: c1cn2cc(-c3ccc4cn[nH]c4c3)nc(Nc3ccc(N4CCOCC4)cc3)c2n1 [entospletinib]
# Method in brief: as §1
# UniProt O76075, sequence (O76075 whole entry, looked up): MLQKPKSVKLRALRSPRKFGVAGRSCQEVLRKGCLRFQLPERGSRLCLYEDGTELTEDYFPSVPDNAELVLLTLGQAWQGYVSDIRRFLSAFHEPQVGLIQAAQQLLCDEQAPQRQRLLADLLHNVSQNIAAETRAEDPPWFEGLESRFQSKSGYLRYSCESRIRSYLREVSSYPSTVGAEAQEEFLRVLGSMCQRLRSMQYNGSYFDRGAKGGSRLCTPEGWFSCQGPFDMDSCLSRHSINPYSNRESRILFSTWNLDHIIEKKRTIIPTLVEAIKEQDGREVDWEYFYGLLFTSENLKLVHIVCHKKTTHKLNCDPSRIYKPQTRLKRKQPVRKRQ
# UniProt P26374, sequence (P26374 whole entry, looked up): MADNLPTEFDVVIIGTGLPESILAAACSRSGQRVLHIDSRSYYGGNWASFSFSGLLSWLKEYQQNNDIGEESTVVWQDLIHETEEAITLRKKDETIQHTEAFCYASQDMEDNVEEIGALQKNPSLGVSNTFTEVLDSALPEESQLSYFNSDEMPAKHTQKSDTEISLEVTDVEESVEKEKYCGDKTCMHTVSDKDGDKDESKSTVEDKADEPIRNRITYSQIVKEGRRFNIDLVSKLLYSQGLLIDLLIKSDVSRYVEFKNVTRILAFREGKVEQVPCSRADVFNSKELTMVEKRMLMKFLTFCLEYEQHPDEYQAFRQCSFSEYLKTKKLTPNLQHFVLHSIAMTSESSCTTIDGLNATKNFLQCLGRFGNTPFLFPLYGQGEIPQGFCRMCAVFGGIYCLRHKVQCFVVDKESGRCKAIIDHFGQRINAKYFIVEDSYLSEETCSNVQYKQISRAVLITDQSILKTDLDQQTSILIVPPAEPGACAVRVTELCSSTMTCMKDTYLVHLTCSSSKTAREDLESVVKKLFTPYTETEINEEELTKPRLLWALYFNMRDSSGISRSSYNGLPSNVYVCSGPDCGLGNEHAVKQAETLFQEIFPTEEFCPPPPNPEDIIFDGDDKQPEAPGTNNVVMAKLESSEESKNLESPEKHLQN
# UniProt Q9H2P9, sequence (Q9H2P9 whole entry, looked up): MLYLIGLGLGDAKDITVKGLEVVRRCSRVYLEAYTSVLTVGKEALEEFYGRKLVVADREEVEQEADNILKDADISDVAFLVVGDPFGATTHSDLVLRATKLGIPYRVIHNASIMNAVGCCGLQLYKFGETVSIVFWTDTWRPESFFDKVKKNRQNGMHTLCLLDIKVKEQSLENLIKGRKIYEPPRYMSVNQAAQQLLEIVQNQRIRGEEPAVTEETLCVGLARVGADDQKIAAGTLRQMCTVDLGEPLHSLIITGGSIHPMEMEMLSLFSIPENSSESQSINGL
# UniProt P17812, sequence (P17812 whole entry, looked up): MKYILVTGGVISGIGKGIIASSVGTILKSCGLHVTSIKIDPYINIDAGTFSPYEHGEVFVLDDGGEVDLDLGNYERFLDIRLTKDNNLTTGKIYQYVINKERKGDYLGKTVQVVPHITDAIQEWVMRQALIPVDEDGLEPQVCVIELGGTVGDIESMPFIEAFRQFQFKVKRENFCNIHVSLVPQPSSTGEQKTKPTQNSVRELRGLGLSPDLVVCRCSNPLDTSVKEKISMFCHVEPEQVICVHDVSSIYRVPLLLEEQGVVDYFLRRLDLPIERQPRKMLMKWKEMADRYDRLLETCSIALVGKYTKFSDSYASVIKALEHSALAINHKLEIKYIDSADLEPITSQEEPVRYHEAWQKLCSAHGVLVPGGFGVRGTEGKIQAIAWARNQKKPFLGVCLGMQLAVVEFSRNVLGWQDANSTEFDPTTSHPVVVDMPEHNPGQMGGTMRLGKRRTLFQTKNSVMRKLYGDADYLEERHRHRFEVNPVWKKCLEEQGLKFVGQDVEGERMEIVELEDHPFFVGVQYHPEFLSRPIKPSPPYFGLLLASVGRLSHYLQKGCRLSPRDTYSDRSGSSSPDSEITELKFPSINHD
# UniProt Q5EBM0, sequence (Q5EBM0 whole entry, looked up): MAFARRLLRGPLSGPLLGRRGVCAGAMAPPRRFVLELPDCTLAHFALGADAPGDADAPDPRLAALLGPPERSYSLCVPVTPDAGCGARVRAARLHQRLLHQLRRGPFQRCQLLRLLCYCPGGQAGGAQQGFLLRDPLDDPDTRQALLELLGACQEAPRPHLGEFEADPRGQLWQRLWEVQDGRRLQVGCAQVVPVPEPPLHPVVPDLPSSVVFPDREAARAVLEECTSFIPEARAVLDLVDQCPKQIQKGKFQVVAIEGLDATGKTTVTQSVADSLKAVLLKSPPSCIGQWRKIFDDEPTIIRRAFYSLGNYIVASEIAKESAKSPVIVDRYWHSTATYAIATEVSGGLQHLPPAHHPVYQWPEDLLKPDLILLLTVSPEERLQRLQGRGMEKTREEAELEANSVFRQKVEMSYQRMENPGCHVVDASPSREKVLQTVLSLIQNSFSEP
# UniProt P50570, sequence (P50570 whole entry, looked up): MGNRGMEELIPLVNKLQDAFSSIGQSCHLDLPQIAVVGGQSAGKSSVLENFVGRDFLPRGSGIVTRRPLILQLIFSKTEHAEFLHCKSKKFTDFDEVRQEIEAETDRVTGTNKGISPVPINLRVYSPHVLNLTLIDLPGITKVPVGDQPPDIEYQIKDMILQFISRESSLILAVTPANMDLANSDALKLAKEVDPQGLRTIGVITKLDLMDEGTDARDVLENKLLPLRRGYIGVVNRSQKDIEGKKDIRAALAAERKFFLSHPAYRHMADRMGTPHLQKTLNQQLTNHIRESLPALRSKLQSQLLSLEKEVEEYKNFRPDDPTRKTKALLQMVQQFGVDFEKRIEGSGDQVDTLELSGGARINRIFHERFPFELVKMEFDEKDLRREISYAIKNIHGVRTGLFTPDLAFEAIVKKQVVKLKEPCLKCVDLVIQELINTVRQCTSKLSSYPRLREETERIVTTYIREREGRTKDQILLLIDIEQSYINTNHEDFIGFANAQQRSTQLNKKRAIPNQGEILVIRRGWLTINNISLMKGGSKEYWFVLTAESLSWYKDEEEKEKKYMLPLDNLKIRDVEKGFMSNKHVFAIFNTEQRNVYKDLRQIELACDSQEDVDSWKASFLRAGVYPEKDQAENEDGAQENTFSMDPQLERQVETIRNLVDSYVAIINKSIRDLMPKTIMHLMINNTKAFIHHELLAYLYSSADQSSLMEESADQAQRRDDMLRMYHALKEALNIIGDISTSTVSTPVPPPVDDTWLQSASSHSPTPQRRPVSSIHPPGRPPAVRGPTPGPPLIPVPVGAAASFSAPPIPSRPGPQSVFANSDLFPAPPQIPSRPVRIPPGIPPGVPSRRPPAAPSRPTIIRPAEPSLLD
# UniProt Q96KP4, sequence (Q96KP4 whole entry, looked up): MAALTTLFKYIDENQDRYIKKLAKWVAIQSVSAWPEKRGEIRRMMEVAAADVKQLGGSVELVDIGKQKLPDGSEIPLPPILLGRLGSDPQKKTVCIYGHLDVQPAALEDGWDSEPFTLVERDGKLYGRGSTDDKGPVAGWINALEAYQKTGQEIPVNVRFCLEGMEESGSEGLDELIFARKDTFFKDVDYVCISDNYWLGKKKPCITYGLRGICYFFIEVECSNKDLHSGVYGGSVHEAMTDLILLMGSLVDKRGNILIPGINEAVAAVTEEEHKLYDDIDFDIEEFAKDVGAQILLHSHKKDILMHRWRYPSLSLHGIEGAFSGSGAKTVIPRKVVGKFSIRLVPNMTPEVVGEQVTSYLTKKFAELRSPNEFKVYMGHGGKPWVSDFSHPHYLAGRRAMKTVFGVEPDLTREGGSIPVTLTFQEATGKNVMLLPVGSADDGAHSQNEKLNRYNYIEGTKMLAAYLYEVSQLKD
# UniProt Q92796, sequence (Q92796 whole entry, looked up): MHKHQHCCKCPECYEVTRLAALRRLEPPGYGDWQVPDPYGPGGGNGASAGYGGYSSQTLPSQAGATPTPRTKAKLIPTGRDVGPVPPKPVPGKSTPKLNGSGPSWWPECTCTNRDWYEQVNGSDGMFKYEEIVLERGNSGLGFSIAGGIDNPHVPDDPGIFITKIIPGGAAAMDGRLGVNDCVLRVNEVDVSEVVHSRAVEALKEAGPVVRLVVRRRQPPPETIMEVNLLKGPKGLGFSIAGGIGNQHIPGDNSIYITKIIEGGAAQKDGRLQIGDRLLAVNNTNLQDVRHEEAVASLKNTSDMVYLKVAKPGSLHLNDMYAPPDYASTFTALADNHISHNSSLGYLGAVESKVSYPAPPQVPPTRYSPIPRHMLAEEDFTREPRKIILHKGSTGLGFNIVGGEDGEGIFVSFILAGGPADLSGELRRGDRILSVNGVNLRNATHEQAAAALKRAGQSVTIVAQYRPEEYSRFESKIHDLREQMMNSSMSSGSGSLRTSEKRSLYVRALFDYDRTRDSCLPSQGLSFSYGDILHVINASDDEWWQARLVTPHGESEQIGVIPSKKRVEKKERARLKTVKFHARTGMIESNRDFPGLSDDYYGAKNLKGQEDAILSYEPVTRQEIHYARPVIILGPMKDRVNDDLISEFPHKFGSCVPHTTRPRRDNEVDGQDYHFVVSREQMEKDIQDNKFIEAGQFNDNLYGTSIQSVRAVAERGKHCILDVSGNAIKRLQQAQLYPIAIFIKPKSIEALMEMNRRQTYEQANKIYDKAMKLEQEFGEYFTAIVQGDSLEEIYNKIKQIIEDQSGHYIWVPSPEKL
# UniProt P49674, sequence (P49674 whole entry, looked up): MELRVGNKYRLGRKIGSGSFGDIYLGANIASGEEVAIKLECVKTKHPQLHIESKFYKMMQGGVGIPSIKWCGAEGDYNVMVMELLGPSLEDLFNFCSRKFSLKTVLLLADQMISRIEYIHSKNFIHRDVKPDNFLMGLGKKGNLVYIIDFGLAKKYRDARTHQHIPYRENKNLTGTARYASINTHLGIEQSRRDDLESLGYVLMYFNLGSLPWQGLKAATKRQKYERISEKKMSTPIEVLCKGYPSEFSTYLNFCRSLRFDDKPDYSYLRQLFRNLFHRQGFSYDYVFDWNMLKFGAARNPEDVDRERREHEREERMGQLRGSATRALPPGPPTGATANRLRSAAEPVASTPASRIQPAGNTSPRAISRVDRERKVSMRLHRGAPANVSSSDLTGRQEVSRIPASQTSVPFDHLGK
# UniProt P04080, sequence (P04080 whole entry, looked up): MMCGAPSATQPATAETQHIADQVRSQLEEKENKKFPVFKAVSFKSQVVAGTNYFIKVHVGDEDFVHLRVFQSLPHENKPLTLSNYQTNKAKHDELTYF
Target,log2 fold change [1],log2 fold change (vorinostat),log2 fold change (silmitasertib),log2 fold change [2],log2 fold change (entospletinib)
CNOT6L (UniProt Q96LI5),0.019,-0.032,0.004,0.017,0
CLPTM1L (UniProt Q96KA5),-0.045,0.136,0.012,0.012,-0.039
DLD (UniProt P09622),-0.003,-1.96 (active),0.004,0.008,0.01
CSNK1E (UniProt P49674),0.016,-0.419 (active),0.206,0.01,0.012
CIAO2A (UniProt Q9H5X1),0.021,0.368 (active),-0.016,-0.037,0.009
DCTN1 (UniProt Q14203),0.011,-0.261 (active),-0.003,0.012,0.001
DNAH5 (UniProt Q8TE73),0.008,0.113,-0.179,,
DNAJC5 (UniProt Q9H3Z4),0.02,0.101,-0.071,-0.03,0.019
DENND1B (UniProt Q6P3S1),-0.063,-1.3 (active),0.28,-0.076,
CHML (UniProt P26374),0.029,-0.286 (active),0.003,-0.022,0.006
CNP (UniProt P09543),-0.017,-0.298 (active),-0.001,0.059,0.017
DAZAP1 (UniProt Q96EP5),0.032,-0.031,0.014,0.032,-0.001
DHCR7 (UniProt Q9UBM7),-0.098,-0.022,0.03,-0.004,0.078
COQ9 (UniProt O75208),0.005,0.084,0.002,0.031,-0.012
DNM2 (UniProt P50570),0.011,-0.27 (active),0.061,-0.021,0.014
COG4 (UniProt Q9H9E3),0.101,-0.333 (active),0.022,-0.022,-0.023
DAPK1 isoform 3 (UniProt P53355),0.09,-0.477,0.833 (active),0.004,
CYP51A1 (UniProt Q16850),-0.065,0.017,-0.084,0.864 (active),0.024
DNAJC1 (UniProt Q96KC8),0.003,0.017,0.025,-0.007,-0.032
DPY19L3 (UniProt Q6ZPD9),-0.085,0.219,0.108,0.035,-0.024
CNDP2 (UniProt Q96KP4),0.023,0.133,-0.025,-0.008,0.01
CORO1A (UniProt P31146),0.094,-0.412 (active),-0.003,0.025,0.116
CSK (UniProt P41240),-0.008,-0.262,-0.006,-0.021,0.195
DLG3 isoform 2 (UniProt Q92796),0.067,-0.023,-0.025,-0.036,-0.007
CIC (UniProt I3L2J0),-0.002,-0.108,-0.011,0.075,0.033
CSTB (UniProt P04080),-0.097,0.125,-0.045,0.022,-0.007
CRABP2 (UniProt P29373),0.169,0.18,-0.05,0.007,-0.209

Target,log2 fold change [1],log2 fold change (vorinostat),log2 fold change (silmitasertib),log2 fold change [2],log2 fold change (entospletinib)
CHUK (UniProt O15111),-0.016,-0.492 (active),0.103,0.054,0.012
CLASP1 isoform 4 (UniProt Q7Z460),-0.214,0.167,0.06,,
CTPS1 (UniProt P17812),-0.007,0.565 (active),0.028,-0.008,-0.005
COASY isoform 2 (UniProt Q13057),0.018,-0.214 (active),0.075,0.006,0.019
DOCK10 (UniProt Q96BY6),0,-0.07,0.143,-0.064,0.023
CUL1 (UniProt Q13616),0.001,0.072,0.006,-0.007,0.009
CHEK1 (UniProt O14757),0.008,0.086,0.168,-0.014,0.009
COX7B (UniProt P24311),-0.043,0.081,0,0,0.104
DDA1 (UniProt Q9BW61),-0.024,-0.289 (active),-0.006,0.05,0.054
CLCN3 isoform 2 (UniProt P51790),-0.059,-0.286 (active),0.033,-0.024,0.046
CIB1 (UniProt Q99828),-0.027,0.049,-0.006,-0.037,-0.091
CMPK2 (UniProt Q5EBM0),-0.002,-0.323 (active),0.005,0.064,0
CIP2A (UniProt Q8TCG1),0.043,-0.608 (active),0.055,0.011,0.008
COL12A1 (UniProt Q99715),0.29,0.037,-0.079,0.908,-0.036
CYP2S1 isoform 2 (UniProt Q96SQ9),0.014,0.067,-0.027,-0.025,0.055
DBF4 (UniProt Q9UBU7),0.059,-0.226,-0.138,0.028,0.002
COG7 (UniProt P83436),-0.013,-0.287 (active),0.06,0.034,0.033
DDAH1 (UniProt O94760),-0.076,0.07,-0.035,0.017,-0.014
CORO7 (UniProt P57737),-0.053,-0.019,-0.017,0.019,-0.045
DFFB (UniProt O76075),-0.003,0.258 (active),-0.025,0.013,-0.011
DOK1 (UniProt Q99704),-0.036,-0.297 (active),-0.043,-0.012,-0.011
CMBL (UniProt Q96DG6),-0.065,0.09,0.042,0.071,0.037
DES (UniProt P17661),0.108,0.097,0.03,0.05,0.027
DGCR8 (UniProt Q8WYQ5),-0.027,-0.38 (active),-0.041,-0.054,-0.066
DPM1 (UniProt O60762),0.05,-0.01,-0.016,-0.011,0.02
DPH5 isoform 5 (UniProt Q9H2P9),-0.046,-0.06,-0.015,0.077,-0.011
CHURC1 isoform 2 (UniProt Q8WUH1),-0.048,0.285 (active),-0.039,-0.043,-0.128
